# Assay results reported in PubChem BioAssay (Tox21).
# “And” between values parts separate entries of the source, which are not always exact repeats. Identical values can stand only once. Inconclusive results are not listed. Unmarked numbers belong to inactive results. The source made the active and inactive calls. Calls follow the shape of the full dose curve. Square brackets hold non-standard residues; d marks the D form. Peptide text beside a SMILES is read from it. * marks the point of attachment. Sta = CC(C)C[C@H](N)[C@@H](O)CC(=O)O; Isovaleryl = CC(C)CC(=O)*
# Biological target: 5-hydroxytryptamine receptor 2A (Homo sapiens) (UniProt P28223)
# Assay: 5-hydroxytryptamine receptor 2A (HTR2A) small molecule agonists, cell-based qHTS assay (AID 1963587); also: nearly all actives have a fitted effect of over 30% in size
# Settings: HTR2A-CHO cells, calcium flux fluorescence, agonist mode; series mostly up to 76.8 µM; activation: at the top concentration
# Excerpt: National Center for Advancing Translational Sciences [NCATS]
# Division of Preclinical Innovation [DPI]
# U.S. Environmental Protection Agency [EPA]
# National Institutes of Environmental Health Sciences [NIEHS]
# National Toxicology Program [NTP]
# U.S. Food and Drug Administration [FDA]
# The HTR2A receptor is a subtype of the 5-HT2 receptor that belongs to the serotonin receptor family and is a G protein-coupled receptor (GPCR). The HTR2A-CHO cell line stably expressing human 5-hydroxytryptamine receptor 2A (HTR2A) can be used for screening agonists of interactions between 5-HT2 and its ligands. The HTR2A-CHO calcium flux assay is a homogeneous fluorescence-based assay for detecting the intracellular calcium level using FDSS kinetic plate reader system.
# HTR2A-CHO cells were dispensed at 2000 cells/3uL/well in 1536-well black-clear bottom plates using a Multidrop Dispenser. After the assay plates were incubated at a 37 C/5% CO2 incubator for 18 h, 3 uL of Dye Loading Buffer was transferred to the assay plate by a Flying Reagent Dispenser. The assay plates were incubated at 37 C for 1h. For agonist mode, 23 nL of compounds dissolved in DMSO, positive controls or DMSO only was transferred to the assay plate by a pin tool. The fluorescence intensity in the plates was measured using FDSS 7000EX kinetic plate reader for 2 min at 1 sec intervals.
# % is scaled to controls: 0 for no effect and ±100 for the full control effect; potency is read from the fitted curve at half-maximal effect.
# 5-hydroxytryptamine receptor 2A (Homo sapiens), sequence (P28223 whole entry, looked up): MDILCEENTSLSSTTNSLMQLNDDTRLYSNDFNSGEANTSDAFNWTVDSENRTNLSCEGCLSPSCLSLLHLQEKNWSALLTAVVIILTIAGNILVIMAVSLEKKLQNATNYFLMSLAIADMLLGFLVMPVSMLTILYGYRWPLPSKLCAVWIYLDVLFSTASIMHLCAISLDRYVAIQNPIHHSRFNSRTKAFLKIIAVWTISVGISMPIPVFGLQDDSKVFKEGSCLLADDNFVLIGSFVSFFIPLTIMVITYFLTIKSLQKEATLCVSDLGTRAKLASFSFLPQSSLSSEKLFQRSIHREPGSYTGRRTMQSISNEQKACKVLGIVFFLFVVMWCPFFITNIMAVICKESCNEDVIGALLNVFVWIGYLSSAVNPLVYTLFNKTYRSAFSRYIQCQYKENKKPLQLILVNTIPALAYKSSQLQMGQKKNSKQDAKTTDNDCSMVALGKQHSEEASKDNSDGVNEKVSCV
SMILES,activation,Potency
[C-]1=CC=CC1.[Cl][Zr+2][Cl].c1cc[cH-]c1,3.05%,–
O=[N+]([O-])c1cc(C(F)(F)F)cc([N+](=O)[O-])c1Cl,16%,–
OC(Cc1ccccc1Cl)(Cn1[nH]cnc1=S)C1(Cl)CC1 (stereo not given),–,38.9 µM (active)
COP(=O)(OC)O/C(=C\Cl)c1cc(Cl)c(Cl)cc1Cl,-0.157%,–
Clc1ccc(C(Cl)(Cl)Cl)cc1Cl,-0.526%,–
COc1ccccc1N1CCNCC1,–,1.69 µM (active)
CCCCN(CCCC)C(=S)[S-].CCCCN(CCCC)C(=S)[S-].[Zn+2],17.5%,–
CO/C=C(/C(=O)OC)c1ccccc1COc1cccc(C(F)(F)F)n1,-2.12%,–
CC1C(=O)C[C@]2(C(C)C)C[C@H]12 (stereo not given in full),1.45%,–
Cc1ccn2nc(S(=O)(=O)Nc3c(F)cccc3F)nc2n1,-0.0011%,–
N#CNC#N,2.88%,–
CC(C)[C@H](C(=O)OC(C#N)c1cccc(Oc2ccccc2)c1)c1ccc(OC(F)F)cc1 (stereo not given in full),2.19%,–
CC(C)(C)C(O)C(Oc1ccc(-c2ccccc2)cc1)n1cncn1 (stereo not given),13.5%,–
Cc1ccc(OP(=O)(Oc2ccccc2)Oc2ccccc2)cc1,10.1%,–
Nc1ccc(Sc2ccc(N)cc2)cc1,-0.431%,–
Oc1cc(Cl)c(Cl)c(Cl)c1Cl,13.4%,–
Cc1ccccc1C(=O)Nc1cccc(OC(C)C)c1,-1.67%,–
COc1ccc2c(c1OC)C(=O)O[C@H]2[C@@H]1c2cc3c(cc2CCN1C)OCO3,-9.14% [at 35.6 µM],–
CC(C)(C)NC[C@H](O)c1ccc(O)cc1Cl,-1.03% [at 35.6 µM],–
CN(C)CCc1c[nH]c2ccccc12,–,0.0109 µM (active)

SMILES,activation,Potency
CC(=O)[O][Pb]([c]1ccccc1)([c]1ccccc1)[c]1ccccc1,–,49 µM (active)
OC(c1ccccc1)(c1ccccc1)C1CCNCC1,-11.8% [at 35.6 µM],–
CCOc1cccc(C2(N3CCN(c4ccccc4)CC3)CCC(C)CC2)c1 (stereo not given),1.09%,–
Nc1cc(Cl)ccc1Cl,-0.172%,–
O=S1(=O)OCC2C(CO1)C1(Cl)C(Cl)=C(Cl)C2(Cl)C1(Cl)Cl (stereo not given),8.28%,–
CC(C)CCCCCCCOP(=O)(Oc1ccccc1)Oc1ccccc1,4.99%,–
O=[N+]([O-])c1cc(Cl)c(Cl)cc1Cl,3.12%,–
CC(C)CC(=O)N[C@H](C(=O)N[C@H](C(=O)N[C@@H](CC(C)C)[C@@H](O)CC(=O)N[C@@H](C)C(=O)N[C@@H](CC(C)C)[C@@H](O)CC(=O)O)C(C)C)C(C)C (Isovaleryl-VV[Sta]A[Sta]-OH),-8.95% [at 35.6 µM],–
CC(C)(c1cc(Cl)c(O)c(Cl)c1)c1cc(Cl)c(O)c(Cl)c1,–,55 µM (active) and 24.5 µM (active)
COCC(C)N(C(=O)CCl)c1c(C)csc1C (stereo not given),-0.923%,–
CCCCOC(=O)c1ccccc1N,-1.29%,–
CCNP(=S)(OC)O/C(C)=C/C(=O)OC(C)C (stereo not given),-0.405%,–
CCOC(=O)COc1ccc(Cl)cc1Cl,-3.42%,–
CCC(C)c1cc(C(C)(C)C)cc(-n2nc3ccccc3n2)c1O (stereo not given),4.4% [at 35.6 µM],–
NC(=O)CC[C@@H]1NC(=O)[C@H](Cc2ccccc2)NC(=O)[C@H](Cc2ccc(O)cc2)NC(=O)CCSSC[C@@H](C(=O)N2CCC[C@H]2C(=O)N[C@@H](CCCN=C(N)N)C(=O)NCC(N)=O)NC(=O)[C@H](CC(N)=O)NC1=O,-9.53% [at 35.6 µM],–
c1cc(OCC2CO2)ccc1Cc1ccc(OCC2CO2)cc1 (stereo not given),–,inactive
CC(C)C(=O)Cl,3.09%,–
CCc1cc2c(s1)-n1c(C)nnc1CN=C2c1ccccc1Cl,-0.532% [at 35.6 µM],–
Oc1ccc2c3c1O[C@H]1[C@@H](O)C=C[C@H]4[C@@H](C2)NCC[C@@]341,0.364%,–
[Cl][Sn]([c]1ccccc1)([c]1ccccc1)[c]1ccccc1,–,10.4 µM (active)
